This is one part of a sample in which hits are shown more often than they occur.
Pf Dd2 inh: qHTS Primary assay for Inhibitors of Plasmodium falciparum Dd2 growth in vitro; P. falciparum Dd2 growth, SYBR Green, 72 h; Potency, µM (highest dose often 28.9 µM), usual class: inhibitors; hit rate 4.3% among 120,000; AID 1347417, 2020; active = well fitted inhibition curve with a large enough effect; note: nearly all actives have a fitted effect of over 65% in size
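Readout: SYBR Green fluorescence, 485 nm excitation, 535 nm emission, after ~16 h lysis at 37C. Before that, Dd2-infected red cells (2.5% hematocrit) grew 72 h with compound, 29 uM top final concentration.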
Hits are given with their value; [ ] = dose if it differs, or a comment.

Screening O=C(c1ccc(F)c(F)c1)N1CCN(c2cc(-c3ccc(Cl)cc3)[nH]n2)CC1 returned Pf Dd2 inh inactive.
For CN1CCN(c2nc3c(c(=O)[nH]2)CCN(Cc2cccc(Cl)c2F)CC3)CC1 the results were Pf Dd2 inh inactive[5.79 µM].
Screening Cc1ccccc1Cn1c2ccccc2c2cnn(CC(=O)NC3CCCCCC3)c(=O)c21 returned Pf Dd2 inh inactive.
Screening CN(C)CCNC(=O)c1ccc(-c2nn(C)c(=O)c3ccccc23)cc1 returned Pf Dd2 inh inactive.
For COc1cccc(C(=O)N[C@H]2[C@H](O)[C@H](O)C[C@@H]2c2cccnc2)c1 the results were Pf Dd2 inh inactive.
CCCCNC(=O)N1CCC2(CC1)SCC(=O)N2c1ccc(OC)cc1 was read as Pf Dd2 inh inactive.
For Cn1ccc(NC(=O)C2(C)CCCc3cnc(NCc4ccccc4)nc32)n1 (configuration not stated) the results were Pf Dd2 inh inactive.
`COc1ccc(F)cc1-c1cccc(C=O)c1` gave Pf Dd2 inh inactive.
For CC(C)S(=O)(=O)c1oc(-c2ccc(F)cc2)nc1S(=O)(=O)c1ccccc1 the results were Pf Dd2 inh 6.31µM.
`COc1cc(OC)cc(OCC2CN(Cc3cccc(C(F)(F)F)c3)C(=O)c3c(ccnc3-c3ccc(OCC(=O)O)cc3)O2)c1` (configuration not stated) gave Pf Dd2 inh inactive.
Screening CN1CCCCCC(O)c2cc(C(=O)NCCc3c[nH]c4ccccc34)ccc21 (configuration not stated) returned Pf Dd2 inh 12.6µM.
`COc1ccc([N+](=O)[O-])c(N2CC3CCC(C2)N3CC(F)(F)F)n1` gave Pf Dd2 inh inactive.
`CN1CCc2c(sc(NC(=O)CSc3ccc(F)cc3)c2-c2nc3ccccc3s2)C1` gave Pf Dd2 inh 13µM.
Screening O=C(c1ccc(-c2cccnc2)nc1)N1CCCC(c2ccccc2)CC1 (configuration not stated) returned Pf Dd2 inh inactive.
Screening CC1=C(C(=O)Nc2ccccc2)C(c2ccccc2)n2nc(-c3ccco3)nc2N1 (configuration not stated) returned Pf Dd2 inh inactive.
For CN1[C@@H](CCC(=O)NCc2cccnc2)CNC(=O)[C@@H]2[C@H]1CCN2Cc1cccc(Cl)c1 the results were Pf Dd2 inh inactive.
`CN(C)C(=O)C1CN(C(=O)c2ccc(Cl)s2)CC12CCOCC2` (configuration not stated) gave Pf Dd2 inh inactive.
For CCN1CCN(c2nc3c(s2)CN(Cc2ccco2)CC3)CC1 the results were Pf Dd2 inh inactive.
`Cc1noc(C)c1-c1cc2cc(CO)oc2c(NCCN2CCOCC2)n1` gave Pf Dd2 inh inactive.
Screening CN(C)C[C@H]1O[C@H](Cc2cc(-c3ccc(F)cc3)on2)CC[C@@H]1O returned Pf Dd2 inh inactive.
For CN(C(=O)c1ccccc1F)C1CCc2ccccc21 (configuration not stated) the results were Pf Dd2 inh inactive.
Screening COCCOc1cc(C)c2c(c1C)C[C@H](C(C)C(=O)N1CCCCC1)CC2 (some centres not stated) returned Pf Dd2 inh inactive.
Cc1ncc2c(n1)C[C@@H]1CC[C@H]2N1C(=O)c1cnccn1 was read as Pf Dd2 inh inactive.
For O=C(CC1CCOCC1)NCc1cc(F)ccc1F the results were Pf Dd2 inh inactive.
Screening O=C(NCCc1ccccc1)c1ccc(Cn2c(SCc3ccc(F)cc3)nc3cccnc32)cc1 returned Pf Dd2 inh inactive.
COc1ccc(CCNc2ncnc3c2c(-c2ccccc2)cn3-c2cccc(Cl)c2)cc1OC was read as Pf Dd2 inh 8.9µM.
`CCC(=O)NC[C@H]1O[C@H](Cc2cc(COc3ccccc3)on2)CC[C@@H]1O` gave Pf Dd2 inh inactive.
For O=C(c1ccc(-c2cccc(F)c2)nc1)N1CCCC(c2ccccc2)CC1 (configuration not stated) the results were Pf Dd2 inh inactive.
`CO[C@@H]1CCOC[C@H]1NS(=O)(=O)c1ccc2c(c1)N(C(C)=O)CCO2` gave Pf Dd2 inh inactive.
`CC[C@H]1CN(S(=O)(=O)c2ccccc2)CC[C@H]1CC(=O)N1CCOCC1` gave Pf Dd2 inh inactive.
CN(Cc1cccc(C(F)(F)F)c1)C1CCOc2ccccc21 (configuration not stated) was read as Pf Dd2 inh inactive.
For CCc1[nH]c2ccc(CNC(=O)c3coc(CN4CCOCC4)c3)cc2c1C the results were Pf Dd2 inh inactive.
Screening CCc1ccc(NC(=O)CC2C(=O)N(c3ccc(C)cc3)C(=O)N2CCc2ccncc2)cc1 (configuration not stated) returned Pf Dd2 inh 6.3µM.
For Cn1nccc1C(=O)NCC(=O)N1CCCCCNC(=O)CC1c1ccccc1 (configuration not stated) the results were Pf Dd2 inh inactive.
`Cc1cn2nc(-c3nc(C4CCCN(C(=O)c5ccc(C)s5)C4)no3)cc2c(=O)[nH]1` (configuration not stated) gave Pf Dd2 inh inactive.
Screening CCOC(=O)c1cccc(Nc2nc(C(=O)OCC)nc3ccccc23)c1 returned Pf Dd2 inh 7.9µM.
`CC(=O)Nc1ccc([C@H]2OCC(=O)N(Cc3ccccc3)[C@@H]2CO)cc1` gave Pf Dd2 inh inactive.
O=C(N[C@@H]1CCOC[C@H]1OCCO)c1cc(C2CC2)nc2ccccc12 was read as Pf Dd2 inh inactive.
COc1ccc(C(=O)NC2CCCN(c3cc(-c4ccc(F)cc4)[nH]n3)C2)cc1 (configuration not stated) was read as Pf Dd2 inh inactive.
`O=C(NCc1cccc(F)c1)C1CCN(c2cn[nH]c(=O)c2)C1` (configuration not stated) gave Pf Dd2 inh inactive.
`CCc1ccc2c(c1)NC(c1cccs1)=NC(c1ccc(F)cc1)=N2` gave Pf Dd2 inh inactive.
For CCNC(=O)N1CC(Oc2cccc(-c3nc(-c4ccccc4)no3)c2)C1 the results were Pf Dd2 inh 1.26µM.
For COc1ccc(NC(=O)Cn2cc(S(=O)(=O)N3CCN(c4ccccc4F)CC3)c3ccccc3c2=O)cc1Cl the results were Pf Dd2 inh 12.6µM.
For Cc1nc2c(c(-c3ccc(O)cc3)n1)CN(Cc1cccn1C)CCC2 the results were Pf Dd2 inh inactive.
Cc1ccc(C2Cn3nnc(-c4noc(-c5ccc(C)s5)n4)c3CO2)cc1 (configuration not stated) was read as Pf Dd2 inh inactive.
For O=C(NCc1ccco1)c1ccc(Cn2c(SCc3ccc(F)cc3)nc3cccnc32)cc1 the results were Pf Dd2 inh inactive.
CCC(C)n1cnc2cccnc21 (configuration not stated) was read as Pf Dd2 inh inactive.
For O=C(NCc1ccccc1)c1ccc(CN2C(=O)NC3(CCS(=O)(=O)CC3)C2=O)cc1 the results were Pf Dd2 inh inactive.
For CC1=C[C@@H](CNCc2ccco2)[C@H](C(C)C)C[C@H]1Cc1nnc(C(C)(C)C)o1 the results were Pf Dd2 inh 13µM.
`COc1ccccc1N1CCN(C(=O)C(OC)c2ccccc2)CC1=O` (configuration not stated) gave Pf Dd2 inh inactive.
`CC(C)c1nc2c(c(-c3ccc(Cl)cc3)n1)CCN(Cc1cccc3ccccc13)CC2` gave Pf Dd2 inh 11µM.
Screening CCc1ocnc1C(=O)N[C@@H]1CCOC[C@H]1OCC1CCC1 returned Pf Dd2 inh inactive.
`CCc1nc2c(c(-c3ccc(OC)cc3)n1)CCN(C(=O)c1ccccc1)CC2` gave Pf Dd2 inh inactive.
`COc1cccc(-c2nc3c([nH]2)CC(C)(C)CNC3=O)c1OC` gave Pf Dd2 inh inactive.
COc1ccc(CN2CC[C@@H]3CN(S(C)(=O)=O)[C@@H]3C2)cc1OC was read as Pf Dd2 inh inactive.
For COc1cccc(CSc2nc3cc(C(=O)NC4CCCC4)ccc3c(=O)n2Cc2ccccc2)c1 the results were Pf Dd2 inh inactive.

Assay outcomes (PubChem BioAssay)
